Experimental data: PubChem BioAssay (NCATS)
Results filed as inconclusive are left out. Activity calls are given as the source filed them. Unless noted, calls come from the whole dose curve; as a rule, active = well fitted curve in the direction sought with a large enough effect; inconclusive = small, poorly fitted or top-dose-only effect, or another doubt; inactive = no such curve, though single readings can be large; an effect the other way counts as inactive or inconclusive.

Legend:
[1] = qHTS assay for measurement of the activity of small molecule inhibitors on Zika virus induced Caspase-3 activity in human iPSC derived neural progenitor cells (hNPCs) (AID 1224857); note: % of control where 0% means no effect; nearly all actives have a fitted effect of over 65% in size
Outline: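 Human iPSC-derived neural progenitor cells pretreated 1 hr with compounds, then infected with Zika virus (2 FFU/cell) for 6 hours at 37 C. Caspase-3/7 measured by Caspase-Glo luminescence; % inhibition calculated from induction scaled to uninfected (0%) and infected (100%) wells.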

[2] = qHTS assay for measurement of the activity of small molecule inhibitors on Zika virus induced Caspase-3 activity in human astrocytoma cells (AID 1224859);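 note: plate controls were ZIKV-infected untreated cells for no effect and uninfected cells for full effect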
Outline: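 SNB-19 astrocytoma cells, 250/well, pretreated 1 h with compounds, then Zika virus at 2 FFU/cell for 6 h at 37 C; Caspase-Glo 3/7 luminescence after 30 min; percent inhibition normalised to uninfected and infected controls.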

[3] = qHTS assay to identify small molecule inhibitors of chordoma cells - UCH-1 (AID 1259355); note: % is set by controls: 0 for no effect and ±100 for the full control effect; nearly all actives have a fitted effect of over 55% in size
Outline: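 A 48hr growth-inhibition format: each drug tested at 15 concentrations together with added auranofin, camptothecin, doxorubicin, rubitecan and topotecan, with cell viability quantified as CellTiter-Glo luminescence.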

[4] = qHTS assay to identify small molecule inhibitors of chordoma cells - UCH-2 (AID 1259356); note: series mostly up to about 46 µM; % is set by controls: 0 for no effect and ±100 for the full control effect
[5] = biological target: Atrial natriuretic peptide receptor 1 (Homo sapiens) (UniProt P16066); assay: Natriuretic polypeptide receptor (hNpr1) antagonism - Pilot screen (AID 1347049; calls by dose curve;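 note: HEK293 cells with hNpr1 and GloSensor cGMP luciferase stimulated by 0.1 nM hNppA; agonist-evoked cGMP luminescence read 20 min after hNppA addition; series mostly up to about 58 µM; % is set by controls: 0 for no effect and ±100 for the full control effect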)
Outline: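 Cells expressing receptor plus cGMP biosensor are seeded and incubated overnight at 37C, then loaded with GloSensor reagent (2% final) at room temperature for 2 h. Library compounds go on for 30 min. A pre-read precedes agonist (hNppA, 0.1 nM final) and a 20-min readout.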

[6] = NS1 protein of Zika virus - qHTS assay to identify small molecule inhibitors in human HEK 293 cells (AID 1347053);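 note: series mostly up to about 46 µM; plate controls were infected untreated cells for no effect and uninfected cells for full effect; nearly all actives have a fitted effect of over 55% in size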
Outline: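 Compound-treated (1 h pre-infection) HEK 293 cells infected with ZIKV MR766, MOI = 0.5; after 24 h at 37 C, NS1 read by TR-FRET; data normalized to uninfected and infected controls.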

[7] = qHTS of pediatric cancer cell lines to identify multiple opportunities for drug repurposing: Primary screen for DAOY cells (AID 1347090);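 note: series mostly up to about 46 µM; plate controls were DMSO for no effect and bortezomib for full effect; nearly all actives have a fitted effect of over 55% in size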
Outline: (§1)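 Eight- or eleven-point concentration series, 48 h treatment at 37 degrees C in growth media; readout CellTiter-Glo luminescence. Potency and efficacy were taken from the concentration-response curves.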

[8] = biological target: Atrial natriuretic peptide receptor 2 (Homo sapiens) (UniProt P20594); assay: Natriuretic polypeptide receptor (hNpr2) antagonism - Pilot subtype selectivity assay (AID 1347050; calls by dose curve; note: % is set by controls: 0 for no effect and ±100 for the full control effect)
Outline: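 Read-out: GloSensor luminescence (CCD imager), baseline vs post-stimulation. HEK293 cells expressing hNpr2; compounds pre-incubated 30-50 min at ambient temperature; hNppC 1 nM final, 20 min.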

[9] = biological target: T1, Tyrosine-protein phosphatase non-receptor type substrate 1 (Homo sapiens) + Leukocyte surface antigen CD47 (Homo sapiens) (UniProt P78324+Q08722); assay: CD47-SIRPalpha protein protein interaction - LANCE assay qHTS validation (AID 1347057; active = well fitted curve in the direction sought with a large enough effect in the signal ratio, with a control signal flat, not every such curve was filed as active; the % refers to the signal ratio; note: series mostly up to about 38 µM; 0% is about no effect)
Outline: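 Inhibition of soluble CD47/SIRPalpha ectodomain association by titrated compounds, measured as 665/615 nm time-resolved FRET ratio after sequential 30 min room-temperature incubations.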

[10] = biological target: T1, Tyrosine-protein phosphatase non-receptor type substrate 1 (Homo sapiens) + Leukocyte surface antigen CD47 (Homo sapiens); assay: CD47-SIRPalpha protein protein interaction - Alpha assay qHTS validation (AID 1347059);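 note: bead proximity luminescence from CD47 binding SIRPalpha after compound preincubation with SIRPalpha; % is set by controls: 0 for no effect and ±100 for the full control effect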
Outline: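 In PBS (pH 7.4) with 0.05% IGEPAL CA-630, compound is preincubated with biotin-Avi-SIRPalpha ectodomain before His-CD47 ectodomain and affinity beads are added. Light-protected room-temperature incubations; AlphaScreen readout.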

[11] = biological target: Parathyroid hormone/parathyroid hormone-related peptide receptor (Homo sapiens) (UniProt Q03431); assay: qHTS for PTHR1 Agonists: Optimization Screen against the NCGC LOPAC library (AID 1347079);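 note: GloSensor cAMP luminescence in HEK-293 GP2 cells expressing human PTHR1 with IBMX; 0% is about no effect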
Outline: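 HEK-293 GP2 cells, PTHR1 + GloSensor cAMP; 3000 cells/well, o/n. Luciferin + IBMX 0.5mM each (stock), 1 hr 37C. Cpd titration, 1 hr 37C. Lum after 15 min RT. Ctrl M-PTH(1-15) top 10uM.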

[12] = qHTS of pediatric cancer cell lines to identify multiple opportunities for drug repurposing: Primary screen for TC32 cells (AID 1347089); note: % is set by controls: 0 for no effect and ±100 for the full control effect; nearly all actives have a fitted effect of over 60% in size
Outline: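 Luminescent CellTiter-Glo read-out of metabolically active TC32 cells after 48 h compound exposure. Primary: MIPE 11-point, 0.78 nM–46 µM; NPC 8-point, 0.59 nM–46 µM. Confirmatory: 11-point dilutions.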

[13] = qHTS of pediatric cancer cell lines to identify multiple opportunities for drug repurposing: Primary screen for SJ-GBM2 cells (AID 1347091);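 note: plate controls were DMSO neutral control for no effect and bortezomib for full effect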
Outline: as §1

[14] = biological target: T1, Tyrosine-protein phosphatase non-receptor type substrate 1 (Homo sapiens) + Leukocyte surface antigen CD47 (Homo sapiens); assay: CD47-SIRPalpha protein protein interaction - HTRF assay qHTS validation (AID 1347058; active = well fitted curve in the direction sought with a large enough effect in the signal ratio, not every such curve was filed as active; the % refers to the signal ratio; note: series mostly up to about 38 µM; 0% is about no effect)
Outline: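 Soluble extracellular domains (6His-CD47, Avi-tag-biotinylated SIRPalpha) in PBS pH 7.4 with 0.05% IGEPAL CA-630. Compounds were preincubated 30 min at RT with CD47 and anti-His-Eu, then SIRPalpha and SAV-XL665 were added. TR-FRET 665/615 ratio.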

[15] = P-glycoprotein substrates identified in KB-8-5-11 adenocarcinoma cell line, qHTS therapeutic library screen (AID 1346987); note: series mostly up to about 44 µM; % is set by controls: 0 for no effect and ±100 for the full control effect; nearly all actives have a fitted effect of over 65% in size
Outline: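 Compounds are pinned in dose-response onto KB-8-5-11 cells (500 cells/well, colchicine-free medium) and left 72 h at 37 degree C. CellTiter-Glo luminescence then yields AC50 values.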

[16] = Natriuretic polypeptide receptor (hNpr1) antagonism - Pilot counterscreen GloSensor control cell line (AID 1347045; calls by dose curve)
Outline: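 Control counterscreen: luciferase cGMP-biosensor HEK293 cells (no Npr1) received compound for 30 min at room temperature after GloSensor substrate loading. Luminescence was measured before and 20 min after soluble guanylyl cyclase activation by 50 uM nitroprusside.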

Chain of Atrial natriuretic peptide receptor 1 (Homo sapiens) (P16066 whole entry, looked up): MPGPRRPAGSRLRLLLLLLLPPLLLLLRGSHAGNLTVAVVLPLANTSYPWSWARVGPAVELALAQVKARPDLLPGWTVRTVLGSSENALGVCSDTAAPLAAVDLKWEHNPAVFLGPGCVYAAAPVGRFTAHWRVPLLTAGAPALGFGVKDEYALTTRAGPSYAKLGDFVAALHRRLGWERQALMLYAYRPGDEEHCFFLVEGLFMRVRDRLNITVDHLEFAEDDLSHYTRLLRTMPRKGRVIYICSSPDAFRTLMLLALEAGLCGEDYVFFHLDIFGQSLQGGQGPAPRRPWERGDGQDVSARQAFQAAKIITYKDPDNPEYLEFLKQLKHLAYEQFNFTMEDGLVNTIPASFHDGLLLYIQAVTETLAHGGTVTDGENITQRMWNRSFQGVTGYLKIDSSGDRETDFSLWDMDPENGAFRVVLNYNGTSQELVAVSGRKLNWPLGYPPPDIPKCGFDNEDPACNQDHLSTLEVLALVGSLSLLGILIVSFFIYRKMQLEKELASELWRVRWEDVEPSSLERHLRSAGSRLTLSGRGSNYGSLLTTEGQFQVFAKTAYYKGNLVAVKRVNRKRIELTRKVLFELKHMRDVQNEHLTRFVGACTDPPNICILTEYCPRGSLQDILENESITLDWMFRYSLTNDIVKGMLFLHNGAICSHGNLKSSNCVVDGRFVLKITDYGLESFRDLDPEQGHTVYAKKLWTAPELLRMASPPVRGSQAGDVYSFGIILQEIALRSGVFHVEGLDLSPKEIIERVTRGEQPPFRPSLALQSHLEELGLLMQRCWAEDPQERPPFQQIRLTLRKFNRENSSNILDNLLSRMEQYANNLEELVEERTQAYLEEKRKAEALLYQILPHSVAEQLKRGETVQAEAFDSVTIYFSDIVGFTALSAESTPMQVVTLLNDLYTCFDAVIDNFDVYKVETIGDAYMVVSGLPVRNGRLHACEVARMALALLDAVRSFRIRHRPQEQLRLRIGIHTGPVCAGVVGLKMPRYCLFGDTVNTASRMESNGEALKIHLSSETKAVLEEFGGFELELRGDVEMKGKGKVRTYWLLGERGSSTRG
Chain of Atrial natriuretic peptide receptor 2 (Homo sapiens) (P20594 whole entry, looked up): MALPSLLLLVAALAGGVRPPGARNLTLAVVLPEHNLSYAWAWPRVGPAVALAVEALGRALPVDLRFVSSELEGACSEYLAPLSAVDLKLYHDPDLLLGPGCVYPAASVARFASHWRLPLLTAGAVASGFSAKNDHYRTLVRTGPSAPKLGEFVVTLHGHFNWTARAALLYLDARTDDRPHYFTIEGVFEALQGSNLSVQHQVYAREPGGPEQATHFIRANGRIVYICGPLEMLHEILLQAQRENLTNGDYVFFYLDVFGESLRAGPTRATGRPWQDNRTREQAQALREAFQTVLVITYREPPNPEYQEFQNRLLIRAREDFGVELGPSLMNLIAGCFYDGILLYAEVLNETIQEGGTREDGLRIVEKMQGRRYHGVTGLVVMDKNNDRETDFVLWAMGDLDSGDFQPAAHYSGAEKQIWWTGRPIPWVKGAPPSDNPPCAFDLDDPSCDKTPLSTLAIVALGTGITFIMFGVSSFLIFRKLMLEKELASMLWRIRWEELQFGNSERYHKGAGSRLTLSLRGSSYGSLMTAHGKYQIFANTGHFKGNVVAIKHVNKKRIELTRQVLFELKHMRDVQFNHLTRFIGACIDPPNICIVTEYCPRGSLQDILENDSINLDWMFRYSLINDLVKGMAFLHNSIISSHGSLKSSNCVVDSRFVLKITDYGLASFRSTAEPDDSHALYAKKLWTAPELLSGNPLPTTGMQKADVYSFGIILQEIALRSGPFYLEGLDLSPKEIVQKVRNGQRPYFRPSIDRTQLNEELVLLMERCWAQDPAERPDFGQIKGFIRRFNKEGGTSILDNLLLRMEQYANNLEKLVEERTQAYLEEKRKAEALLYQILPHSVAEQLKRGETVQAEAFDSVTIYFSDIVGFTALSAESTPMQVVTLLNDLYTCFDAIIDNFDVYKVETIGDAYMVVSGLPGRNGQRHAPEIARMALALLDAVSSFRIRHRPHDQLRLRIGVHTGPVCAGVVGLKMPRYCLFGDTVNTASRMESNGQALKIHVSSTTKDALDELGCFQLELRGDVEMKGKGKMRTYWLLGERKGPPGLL
Chain of Parathyroid hormone/parathyroid hormone-related peptide receptor (Homo sapiens) (Q03431 whole entry, looked up): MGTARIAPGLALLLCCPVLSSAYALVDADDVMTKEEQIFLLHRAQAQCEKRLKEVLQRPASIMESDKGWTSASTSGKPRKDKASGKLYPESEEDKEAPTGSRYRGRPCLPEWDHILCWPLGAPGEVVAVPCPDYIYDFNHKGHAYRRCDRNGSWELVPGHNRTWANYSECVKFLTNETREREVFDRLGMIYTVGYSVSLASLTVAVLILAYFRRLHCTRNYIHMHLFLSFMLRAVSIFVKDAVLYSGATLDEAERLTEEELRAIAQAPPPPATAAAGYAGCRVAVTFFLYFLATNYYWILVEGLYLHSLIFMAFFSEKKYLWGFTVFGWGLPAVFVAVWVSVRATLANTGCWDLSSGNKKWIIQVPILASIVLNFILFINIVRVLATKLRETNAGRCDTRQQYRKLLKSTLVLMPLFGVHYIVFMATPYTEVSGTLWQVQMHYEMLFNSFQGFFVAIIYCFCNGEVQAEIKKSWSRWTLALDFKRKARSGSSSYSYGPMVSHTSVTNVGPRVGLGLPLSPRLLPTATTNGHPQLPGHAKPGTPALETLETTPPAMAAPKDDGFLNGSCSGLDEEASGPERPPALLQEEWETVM
T1 sequence (P78324 whole entry, looked up, the tested form may be a part): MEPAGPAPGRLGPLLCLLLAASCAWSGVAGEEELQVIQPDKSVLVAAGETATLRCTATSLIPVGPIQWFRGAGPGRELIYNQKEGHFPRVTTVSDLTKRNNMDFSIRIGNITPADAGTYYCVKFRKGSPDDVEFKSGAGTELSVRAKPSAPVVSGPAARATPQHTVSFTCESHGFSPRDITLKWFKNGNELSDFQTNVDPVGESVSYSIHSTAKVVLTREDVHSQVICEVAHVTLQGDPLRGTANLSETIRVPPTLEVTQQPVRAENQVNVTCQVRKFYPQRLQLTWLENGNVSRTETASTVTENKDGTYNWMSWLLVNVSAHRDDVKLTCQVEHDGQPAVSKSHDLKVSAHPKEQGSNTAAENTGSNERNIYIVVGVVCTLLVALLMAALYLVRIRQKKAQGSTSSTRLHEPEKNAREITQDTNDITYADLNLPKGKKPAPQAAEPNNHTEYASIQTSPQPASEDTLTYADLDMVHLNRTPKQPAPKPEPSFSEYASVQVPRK
T1 sequence (Q08722 whole entry, looked up, the tested form may be a part): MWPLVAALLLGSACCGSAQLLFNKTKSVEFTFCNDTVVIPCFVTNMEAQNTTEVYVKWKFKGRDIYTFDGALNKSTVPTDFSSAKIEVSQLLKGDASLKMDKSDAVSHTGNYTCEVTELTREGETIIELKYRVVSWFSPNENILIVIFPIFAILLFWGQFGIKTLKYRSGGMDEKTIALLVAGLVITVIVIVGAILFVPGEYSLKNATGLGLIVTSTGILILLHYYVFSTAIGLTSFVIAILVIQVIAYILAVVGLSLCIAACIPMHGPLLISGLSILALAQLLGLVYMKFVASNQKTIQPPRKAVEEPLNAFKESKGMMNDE

CN(C)CCCN1c2ccccc2Sc2ccc(C(F)(F)F)cc21
inactive: outcome [1] | outcome [2] | Potency [3] | Potency [4] | Potency [5] | outcome [6] | Potency [7]

CCn1nc(C(=O)O)c(=O)c2cc3c(cc21)OCO3
inactive: outcome [1] | outcome [2] | Potency [3] | Potency [4] | Potency [5] | Potency [8] | outcome [6] | outcome [9] | Potency [10] | outcome [11] | Potency [12] | Potency [7] | Potency [13]

CCCNC(C)C(=O)Nc1ccccc1C (stereo unspecified)
inactive: outcome [1] | outcome [2] | Potency [3] | Potency [4] | Potency [5] | Potency [8] | outcome [6] | outcome [9] | outcome [14] | Potency [10] | Potency [12] | Potency [7] | Potency [13]

COCCCC/C(=N\OCCN)c1ccc(C(F)(F)F)cc1
inactive: outcome [1] | outcome [2] | Potency [3] | Potency [5] | Potency [8] | outcome [6] | outcome [9] | outcome [14] | Potency [10] | Potency [12] | Potency [7] | Potency [13]

CCc1c(C)[nH]c2c1C(=O)C(CN1CCOCC1)CC2 (stereo unspecified)
inactive: outcome [1] | outcome [2] | Potency [4] | Potency [15] | Potency [16] | Potency [5] | Potency [8] | outcome [6] | outcome [9] | outcome [14] | Potency [10] | Potency [12] | Potency [7] | Potency [13]

C[N+](C)(C)CCOC(=O)CCC(=O)OCC[N+](C)(C)C
inactive: outcome [1] | outcome [2] | Potency [3] | Potency [4] | Potency [5] | Potency [8] | outcome [6] | outcome [9] | outcome [14] | Potency [10] | outcome [11] | Potency [12] | Potency [7] | Potency [13]

C[C@]12C=CC(=O)C=C1CC[C@H]1[C@@H]3C[C@@H](O)[C@](O)(C(=O)CO)[C@@]3(C)C[C@H](O)[C@@]12F
inactive: outcome [1] | outcome [2] | Potency [4] | Potency [5] | Potency [8] | outcome [6] | Potency [12] | Potency [7] | Potency [13]

NC1=NCC2c3ccccc3Cc3ccccc3N12 (stereo unspecified)
inactive: outcome [2] | Potency [3] | Potency [4] | Potency [15] | Potency [16] | Potency [5] | Potency [8] | outcome [6] | outcome [9] | outcome [14] | Potency [10] | outcome [11] | Potency [12] | Potency [7] | Potency [13]

CCCN(CCC)CCc1cccc2c1CC(=O)N2
inactive: outcome [1] | outcome [2] | Potency [4] | Potency [15] | Potency [16] | Potency [5] | Potency [8] | outcome [6] | outcome [9] | outcome [14] | Potency [10] | outcome [11] | Potency [12] | Potency [7] | Potency [13]

C[N+](C)(C)CCCCCCCCCC[N+](C)(C)C
inactive: outcome [1] | outcome [2] | Potency [3] | Potency [4] | Potency [5] | Potency [8] | outcome [6] | outcome [9] | outcome [14] | Potency [10] | Potency [12] | Potency [7] | Potency [13]

CCCCNc1ccc(C(=O)OCCN(C)C)cc1
inactive: outcome [2] | Potency [3] | Potency [4] | Potency [15] | Potency [16] | Potency [5] | Potency [8] | outcome [6] | outcome [9] | outcome [14] | Potency [10] | outcome [11] | Potency [12] | Potency [7] | Potency [13]

CC1=C(C)C(=O)C(CCCCC#CCCCC#CCO)=C(C)C1=O
inactive: outcome [1] | outcome [2] | Potency [3] | Potency [4] | Potency [5] | Potency [8] | outcome [6] | outcome [9] | Potency [10] | outcome [11] | Potency [12] | Potency [7] | Potency [13]

CCCCOCCOCCOCc1cc2c(cc1CCC)OCO2
inactive: outcome [1] | outcome [2] | Potency [3] | Potency [4] | outcome [6] | Potency [12] | Potency [7] | Potency [13]

O=C(O)CN(CCOCCOCCN(CC(=O)O)CC(=O)O)CC(=O)O
inactive: outcome [2] | Potency [3] | Potency [4] | Potency [15] | Potency [16] | Potency [5] | Potency [8] | outcome [6] | outcome [9] | outcome [14] | Potency [10] | outcome [11] | activity change, negative = cytotoxic [12] 12.3% [at 0.594 µM] | activity change, negative = cytotoxic [7] 12.8% [at 0.597 µM] | activity change, negative = cytotoxic [13] 26.6% [at 0.597 µM]
